EWS-Fli block: inhibitors of EWS/Fli oncoprotein transcriptional activity. 350,000 tested, 0.67% active. A673 NR0B1-luciferase reporter, viability-normalised. inhibition, % at 12.6 µM;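 active = mean inhibition of at least 50% after viability correction, with every replicate also passing that limit; inconclusive = mean reaches 50% but only one of two replicates passes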;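 note: firefly luciferase signal divided by Alamar Blue viability fluorescence both relative to DMSO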
PAX8 reporter: lowers PAX8-driven luciferase in RMG-I cells | RMG-I TPO-luciferase reporter, SteadyGlo, 24 h | inhibition, % at 12.6 µM | 360,000 tested, 1.2% active | AID 652154;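 active = mean replicate inhibition at least 60% with every replicate also reaching 60%; inconclusive = only one of the two criteria is met; inactive = mean below 60% and not all replicates reaching 60%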;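 note: luciferase light reporting Pax8 driven TPO promoter activity; plate controls were median of neutral control wells for no effect and mitoxantrone controls for full effect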
CF NFkB block: inhibitors of cystic fibrosis induced NF-kB | KKLEB NF-kB-GFP reporter, PAF-induced, GFP fluorescence overnight | inhibition, % at 5 µM | 360,000 tested, 0.86% active;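 active = at least 50% inhibition at 5 µM, scaled per plate between neutral and stimulator controls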;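 note: PAF is a Pseudomonas aeruginosa culture filtrate used as stimulus; plate controls were PAF-stimulated DMSO wells for no effect and unstimulated DMSO wells for full effect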
HIF-2a block: inhibitors of HIF-2a; 786-0 RCC cells HIF-2a reporter, luciferase luminescence, overnight; inhibition, % at 18.8 µM; 360,000 tested, 0.72% active; AID 624352;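 active = inhibition of the luminescence signal of 40% or more relative to plate controls, in a single-dose primary screen at 18.75 µM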
KKLEB tox: CF airway cell cytotoxicity counter-screen; KKLEB CF airway cells viability, ATPlite luminescence, overnight; active compounds read low; cells stimulated with P. aeruginosa culture filtrate; activity change (cytotoxicity), % at 5 µM; 360,000 tested, 0.36% active; AID 602141;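 active = corrected activity change at or below -50% at 5 µM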
The depositor's hits bear a star; ? = inconclusive; · = no result shown. Rows were chosen to be rich in hits. Some 2.1% of all compounds tested hit in one or more screens of this group.

SMILES | EWS-Fli block | PAX8 reporter | CF NFkB block | HIF-2a block | KKLEB tox
Cc1ccc(/C=C/C(=O)c2c(C)nc3ccccn23)cc1 | · | · | 18 | -135 | -9
COc1ccc(S(=O)(=O)Nc2ccc3c(c2)C(=O)N([C@H](C)CO)C[C@H](C)[C@@H](CN(C)S(=O)(=O)c2ccc(F)cc2)OCCCC[C@H](C)O3)cc1 | -5 | 76* | · | · | ·
Cc1ccc(NC(=O)c2cc3ccccc3oc2=N)cc1 | 69* | -5 | -20 | -114 | -16
C[C@H](CO)N1C[C@H](C)[C@@H](CN(C)Cc2ccc(C(F)(F)F)cc2)OCCCC[C@H](C)Oc2ccc(NC(=O)Cc3ccccc3)cc2C1=O | 7 | 80* | · | · | ·
COc1ccc(S(=O)(=O)Nc2ccc3c(c2)C(=O)N([C@H](C)CO)C[C@@H](C)[C@H](CN(C)C(=O)Nc2ccc(C(F)(F)F)cc2)OCCCC[C@@H](C)O3)cc1 | 7 | 62* | · | · | ·
O=C(c1cc(-c2ccc(Cl)cc2Cl)on1)N1CCCC1 | 55* | -48 | -5 | -36 | -26
CCSc1ncc(Cl)c(C(=O)Nc2sc3c(c2C(=O)NCc2cccnc2)CCCC3)n1 | · | · | 44 | -5 | -54*
COc1ccc(-c2ccc3n(c2=O)C[C@H]2[C@H](CO)[C@@H](C(=O)N4CCOCC4)[C@@H]3N2C)cc1 | -2 | · | · | · | ·
CC(=O)Nc1ccc2nc(NC(=O)c3ccco3)sc2c1 | -39 | -44 | -2 | -173 | 3
CN(C)CCNc1ccc(CO)c2oc3ccc(O)cc3c(=O)c12 | 55* | · | -88 | 41* | 4
CCOc1ccc2nc(N/C(N)=N/C(=S)Nc3ccc(C)c(C)c3)nc(C)c2c1 | -2 | 132* | -21 | -8 | 10
COc1cc(-c2noc(C)c2/C=C/c2cccc([N+](=O)[O-])c2)cc(OC)c1OC | 54* | 59 | 35 | 10 | -48
COc1ccc(CN2CC3(CCN(S(=O)(=O)c4ccc(C)cc4)CC3)c3c([nH]c4cc(OC)ccc34)[C@H]2CO)cc1 | -14 | · | · | · | ·
O=C([C@H]1[C@H](CO)[C@H]2Cn3c(cccc3=O)[C@H]2N1C(=O)CC1CC1)N1CCCCC1 | 2 | -15 | · | · | ·
CC1(C(=O)NCc2cccc(Cl)c2)Cc2c(-c3ccccc3)ccnc2O1 (stereo unspecified) | 5 | 10 | -4 | 20 | 6
O=C(Nc1nc2ccccc2[nH]1)c1ccccc1F | · | · | 8 | 75* | -30
O=C(Nc1ccc(C(F)(F)F)cc1)Nc1ccc2c(c1)[C@H]1C[C@@H](CC(=O)N3CCc4ccccc4C3)O[C@@H](CO)[C@H]1O2 | -7 | 97* | · | · | ·
Nc1nc(Nc2ccc(Cl)cc2)nc2ccccc12 | · | · | 8 | -76 | -55*
COC(=O)C[C@H]1c2ccccc2S(=O)(=O)N1c1cccc(OC)c1 | 5 | 12 | 4 | 1 | 9
C[C@@H]1CN([C@H](C)CO)C(=O)c2cc(NC(=O)Nc3ccc(C(F)(F)F)cc3)ccc2O[C@@H](C)CCCCO[C@H]1CN(C)S(=O)(=O)c1ccc(Cl)cc1 | -10 | 88* | · | · | ·
O=[N+]([O-])c1ccc(O)c(/C=N\N=C2c3ccccc3-c3ccccc32)c1 | · | · | 48 | -34 | -51*
C[C@H](CO)N1C[C@H](C)[C@H](CN(C)CC2CC2)OCCCC[C@H](C)Oc2ccc(NC(=O)Nc3ccccc3)cc2C1=O | · | -1 | · | · | ·
COc1ccc(-c2ccc3c(c2)O[C@H](CN(C)C)[C@@H](C)CN([C@@H](C)CO)S3(=O)=O)cc1 | 1 | · | · | · | ·
COc1ccc(-n2c(=S)[nH]c3cc(C(=O)Nc4ccc(OC)c(OC)c4)ccc3c2=O)cc1 | · | · | 49 | 11 | -70*
COCC(=O)N1C[C@H]2[C@@H](c3ccccc31)[C@@H](CO)N2Cc1ccccc1F | 8 | 5 | · | · | ·
SMILES | EWS-Fli block | PAX8 reporter | CF NFkB block | HIF-2a block | KKLEB tox
COc1ccc(-c2cc(=O)oc3cc(OC(C)C(=O)NC4CC4)ccc23)cc1 (stereo unspecified) | 5 | · | 1 | 11 | 4
COc1cccc(CN2CC3(CN(C(C)=O)C3)c3c(n(C)c4cc(OC)ccc34)[C@H]2CO)c1 | -5 | · | · | · | ·
CCn1c2ccccc2c2cc(NC(=O)c3cc(OC)cc(OC)c3)ccc21 | · | 96* | 36 | 24 | -11
CS(=O)(=O)Nc1ccc2c(c1)[C@H]1C[C@H](CC(=O)NCc3ccccc3)O[C@H](CO)[C@H]1O2 | -3 | 3 | 2 | -3 | -10
O=C(COc1ccc(Cl)cc1Cl)Nc1ccccn1 | 60* | · | -3 | 81* | -92*
c1ccc(-c2ccc(-c3nc(-c4ccccn4)no3)cc2)cc1 | 87* | · | -36 | 83* | -78*
O=C(C[C@@H]1C[C@@H]2c3cc(NC(=O)Nc4ccccc4)ccc3O[C@@H]2[C@@H](CO)O1)NCc1ccccn1 | -4 | 4 | · | · | ·
O=C(N/N=C/c1ccco1)c1cc([N+](=O)[O-])cc([N+](=O)[O-])c1 | 82* | -15 | -5 | 13 | 13
COc1ccc2c3c([nH]c2c1)[C@H](CO)N(C(=O)C1CCCCC1)CC31CCN(S(C)(=O)=O)CC1 | 2 | · | · | · | ·
O=C1C(Cl)=C(Nc2ccc3cn[nH]c3c2)C(=O)c2ccccc21 | 46 | 81* | 94* | 95* | -92*
COc1cccc(-c2ccc([C@H]3[C@@H](CO)N(C(=O)c4ccccn4)[C@H]3C#N)cc2)c1 | -9 | 83* | · | · | ·
COc1ccc(C(=O)/C=C/C(=O)N(Cc2ccc(F)cc2)C(C(=O)NC2CCCCC2)c2ccncc2)c(O)c1 (stereo unspecified) | · | · | 6 | 27 | -26
C[C@H]1CN([C@@H](C)CO)S(=O)(=O)c2ccc(C#Cc3ccccc3F)cc2O[C@H]1CN(C)C(=O)c1ccc2c(c1)OCO2 | 22 | 90* | · | · | ·
O=C(Cn1nnc(-c2ccc(CN3CCOCC3)cc2)n1)Nc1nc(-c2ccccc2)cs1 | · | -12 | -24 | -112 | -51*
COc1ccc(CN(C)C[C@H]2Oc3ccc(NC(=O)Nc4ccc5c(c4)OCO5)cc3C(=O)N([C@@H](C)CO)C[C@H]2C)cc1 | -1 | · | · | · | ·
O=C(C[C@H]1C=C[C@@H](NC(=O)CC2CC2)[C@H](CO)O1)NCc1ccccc1 | -1 | · | · | · | ·
C[C@@H]1CN([C@H](C)CO)C(=O)CCCn2cc(nn2)CO[C@@H]1CN(C)Cc1cccnc1 | 1 | -4 | · | · | ·
O=c1c2cc(Br)ccc2[nH]c(=S)n1Cc1ccccc1 | 16 | 30 | -12 | 7 | 1
COc1ccccc1-c1ccc2c(c1)[C@H]1[C@H](CCN1S(=O)(=O)c1ccccc1F)[C@H](CO)N2 | 6 | 81* | · | · | ·

Assay outcomes deposited in PubChem BioAssay by several laboratories.
